In PubChem BioAssay (NCI) one finds growth data, which are given here for 37 compounds.

“And” between values parts separate entries of the source, which are not always exact repeats. Identical values can stand only once. About 83,000 compounds went through this panel and 20% of them were active in at least one assay; those are over-represented in the sample as a whole.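 Activity criterion: percent growth below 10, measured after cells in 96-well plates were exposed to a single compound concentration for 48 hours.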 The source made the active and inactive calls.

The first experiment relates to OVCAR-4 ovarian. Briefly: NCI-60 one-dose screen, 48 h (100 = growth as untreated, 0 = no growth, -100 = all killed). Particulars: 10 µM unless noted.
For the compound `CCOC(=O)C1C(C=C(C)C)C1(C)C` (centres undefined), the growth was 116% (inactive).

Consider `O=C/C=C/c1ccco1`, for which the growth is 105% (inactive).

Take `Cn1cc(-c2csc(-c3cn(CCCCN4CCOCC4)c4ccc(F)cc34)n2)c2cccnc21`: the growth was 84.5% (inactive).

As for `CC(=O)Nc1nc2c(s1)C1=CC[C@H]3[C@@H]4CC[C@H](OC(C)=O)[C@@]4(C)CC[C@@H]3[C@@]1(C)CC2`, the growth is 69.4% (inactive).

In the case of `C[C@]12CC[C@H](O)C[C@@H]1CC[C@@H]1[C@@H]2CC[C@]2(C)OC(=O)CC[C@@H]12`, the growth was 104% (inactive).

For `C[C@]12CCc3sc(Nc4ccc(O)cc4)nc3C1=CC[C@@H]1[C@@H]2CC[C@]2(C)C(=O)CC[C@@H]12`, the growth is 57.1% (inactive).

In the case of `O=C(O)C(Br)CBr` (centres undefined), the growth is 97.1% (inactive).

Consider `Cc1cc[c-]cc1.Fc1c[c-]c(-c2ccccn2)c(F)c1.N#CCC[PH+](CCC#N)c1ccccc1.[Pt+2]`, for which the growth was 42.1% (inactive).

Take `O=P(O)(Nc1ccccc1)Nc1ccccc1`: the growth is 99.9% (inactive).

With `Cc1cc(N(CCCl)CCCl)ccc1C=Nc1ccc(-c2csc(-c3ccccc3)n2)cc1`, the growth was 89.6% (inactive).

With `Oc1ccccc1C=NCCN=Cc1ccccc1O`, the growth was 109% (inactive).

For `COC12CC3(C)C(C4=CC(=O)OC4)CCC3(O)C3CCC4=CC(=O)CCC4(CO1)C32` (centres undefined), the growth was 105% (inactive).

Regarding `CC12CCC3C(CCC4CC(O)CCC43C)C1CCC2=O` (centres undefined), the growth was 108% (inactive).

With `COc1cc(-c2ccc(N)c(OC)c2)ccc1N`, the growth was 104% (inactive).

For `COc1ccn(C)c(=O)c1C#N`, the growth was 114% (inactive).

As for `CCCCCCCCCCCCCCCC[N+](C)(C)Cc1ccccc1`, the growth was 3.33% (active) and -44.5% (active).

As to `Cc1nc2ccccc2c(=O)n1-c1ccccc1F`, the growth is 99.3% (inactive).

Turning to `C[C@]12CC[C@H]3[C@@H](C[C@@H]4SC(Nc5ccccc5)=N[C@@]45C/C(=N/O)CC[C@]35C)[C@@H]1CCC2=O`, the growth was 88% (inactive).

Regarding `N#CCN(CC#N)[N+](=O)[O-]`, the growth was 111% (inactive).

Turning to `O=C(O)c1ccccc1N(CCO)CCCl`, the growth was 108% (inactive).

Regarding `O=[N+]([O-])c1cc(Cl)c(Cl)cc1Cl`, the growth was 108% (inactive) and 113% (inactive).

Consider `CN1[C@@H](CC(=O)c2ccccc2)CCC[C@H]1CC(=O)c1ccccc1`, for which the growth is 107% (inactive).

`O=Cc1cn(Cc2ccccc2)c2ccccc12`: the growth was 55.1% (inactive).

`OCCN=Cc1c[nH]c2ccccc12`: the growth was 94% (inactive).

Take `C=CC[PH+](c1ccccc1)c1ccccc1.C=CC[PH+](c1ccccc1)c1ccccc1.[Pt+2].[S-]c1nc2ccccc2[nH]1.[S-]c1nc2ccccc2[nH]1`: the growth is 4.93% (active).

For `O=NN1CCCCC1`, the growth is 110% (inactive).

Take `COC(=O)C1=CCCN(C)C1`: the growth was 107% (inactive) and 101% (inactive).

In the case of `CC[C@H](C)[C@H](NC(=O)[C@H]1CCCCN1C)C(=O)N(C)[C@H](C[C@@H](OC(C)=O)c1cccc(C(=O)N[C@@H](Cc2ccccc2)C[C@H](C)C(=O)OC)n1)C(C)C`, the growth was 48.8% (inactive).

As for `CC1(C)CN=C(NN=C(/C=C/c2ccc(C(F)(F)F)cc2)/C=C/c2ccc(C(F)(F)F)cc2)NC1`, the growth is -92.3% (active).

In the case of `Cc1ccc(P(=O)(O)O)cc1`, the growth is 101% (inactive).

Take `Nc1ccc2c(c1)Cc1cc(N)ccc1-2`: the growth is 95.5% (inactive).

With `N#CCCc1ccccc1`, the growth was 110% (inactive).

For `CNC(=O)O/N=C(\SC)C(=O)N(C)C`, the growth is 119% (inactive).

Turning to `CCC1(CCSC#N)C(=O)NC(=O)NC1=O`, the growth is 91.4% (inactive).

As for `Oc1ccccc1C=NCCN=Cc1ccccc1O.[Fe]`, the growth is 117% (inactive).

Consider `CCCCCCCCCCCCCCCC[N+](C)(C)C`, for which the growth is -34.5% (active) and 17.2% (inactive).

Regarding `C[N+]1(C)CCCC1c1cccnc1` (centres undefined), the growth is 107% (inactive).

Another experiment relates to SK-OV-3 ovarian. Described as above. Particulars: 10 µM unless noted.
On to `CCOC(=O)C1C(C=C(C)C)C1(C)C` (centres undefined), for which the growth is 105% (inactive).

For the compound `O=C/C=C/c1ccco1`, the growth was 96.1% (inactive).

Consider `Cn1cc(-c2csc(-c3cn(CCCCN4CCOCC4)c4ccc(F)cc34)n2)c2cccnc21`, for which the growth is 84% (inactive).

For `CC(=O)Nc1nc2c(s1)C1=CC[C@H]3[C@@H]4CC[C@H](OC(C)=O)[C@@]4(C)CC[C@@H]3[C@@]1(C)CC2`, the growth is 68.4% (inactive).

`C[C@]12CC[C@H](O)C[C@@H]1CC[C@@H]1[C@@H]2CC[C@]2(C)OC(=O)CC[C@@H]12`: the growth is 85% (inactive).

On to `C[C@]12CCc3sc(Nc4ccc(O)cc4)nc3C1=CC[C@@H]1[C@@H]2CC[C@]2(C)C(=O)CC[C@@H]12`, for which the growth is 108% (inactive).

Consider `O=C(O)C(Br)CBr` (centres undefined), for which the growth is 101% (inactive).

As for `Cc1cc[c-]cc1.Fc1c[c-]c(-c2ccccn2)c(F)c1.N#CCC[PH+](CCC#N)c1ccccc1.[Pt+2]`, the growth was 108% (inactive).

As for `O=P(O)(Nc1ccccc1)Nc1ccccc1`, the growth was 110% (inactive).

Regarding `Cc1cc(N(CCCl)CCCl)ccc1C=Nc1ccc(-c2csc(-c3ccccc3)n2)cc1`, the growth was 71.6% (inactive).

For `Oc1ccccc1C=NCCN=Cc1ccccc1O`, the growth was 102% (inactive).

On to `COC12CC3(C)C(C4=CC(=O)OC4)CCC3(O)C3CCC4=CC(=O)CCC4(CO1)C32` (centres undefined), for which the growth was 117% (inactive).

`CC12CCC3C(CCC4CC(O)CCC43C)C1CCC2=O` (centres undefined): the growth was 126% (inactive).

In the case of `COc1cc(-c2ccc(N)c(OC)c2)ccc1N`, the growth is 105% (inactive).

As to `COc1ccn(C)c(=O)c1C#N`, the growth is 91.9% (inactive).

For the compound `CCCCCCCCCCCCCCCC[N+](C)(C)Cc1ccccc1`, the growth is 31.6% (inactive) and -7.74% (active).

Consider `Cc1nc2ccccc2c(=O)n1-c1ccccc1F`, for which the growth was 97.4% (inactive).

On to `C[C@]12CC[C@H]3[C@@H](C[C@@H]4SC(Nc5ccccc5)=N[C@@]45C/C(=N/O)CC[C@]35C)[C@@H]1CCC2=O`, for which the growth is 105% (inactive).

With `N#CCN(CC#N)[N+](=O)[O-]`, the growth is 104% (inactive).

As for `O=C(O)c1ccccc1N(CCO)CCCl`, the growth is 108% (inactive).

As to `O=[N+]([O-])c1cc(Cl)c(Cl)cc1Cl`, the growth was 123% (inactive) and 110% (inactive).

For `CN1[C@@H](CC(=O)c2ccccc2)CCC[C@H]1CC(=O)c1ccccc1`, the growth was 117% (inactive).

On to `O=Cc1cn(Cc2ccccc2)c2ccccc12`, for which the growth was 61.4% (inactive).

On to `OCCN=Cc1c[nH]c2ccccc12`, for which the growth was 98.6% (inactive).

As for `C=CC[PH+](c1ccccc1)c1ccccc1.C=CC[PH+](c1ccccc1)c1ccccc1.[Pt+2].[S-]c1nc2ccccc2[nH]1.[S-]c1nc2ccccc2[nH]1`, the growth was 8.34% (active).

With `O=NN1CCCCC1`, the growth is 107% (inactive).

On to `COC(=O)C1=CCCN(C)C1`, for which the growth is 111% (inactive) and 110% (inactive).

In the case of `CC[C@H](C)[C@H](NC(=O)[C@H]1CCCCN1C)C(=O)N(C)[C@H](C[C@@H](OC(C)=O)c1cccc(C(=O)N[C@@H](Cc2ccccc2)C[C@H](C)C(=O)OC)n1)C(C)C`, the growth is 13.8% (inactive).

`CC1(C)CN=C(NN=C(/C=C/c2ccc(C(F)(F)F)cc2)/C=C/c2ccc(C(F)(F)F)cc2)NC1`: the growth was -7.65% (active).

`Cc1ccc(P(=O)(O)O)cc1`: the growth was 128% (inactive).

For the compound `Nc1ccc2c(c1)Cc1cc(N)ccc1-2`, the growth is 82.3% (inactive).

On to `N#CCCc1ccccc1`, for which the growth was 111% (inactive).

Regarding `CNC(=O)O/N=C(\SC)C(=O)N(C)C`, the growth is 102% (inactive).

In the case of `CCC1(CCSC#N)C(=O)NC(=O)NC1=O`, the growth is 98.4% (inactive).

For the compound `Oc1ccccc1C=NCCN=Cc1ccccc1O.[Fe]`, the growth is 101% (inactive).

Consider `CCCCCCCCCCCCCCCC[N+](C)(C)C`, for which the growth was -55.5% (active) and 11% (inactive).

`C[N+]1(C)CCCC1c1cccnc1` (centres undefined): the growth was 108% (inactive).
